# Shown are actives, neighbours in structure and some others; about 2.5% of the full set was active somewhere.
# CHT PAM: CHT positive allosteric modulators, primary screen, cell-based, membrane potential dye, choline EC20. CHT-expressing cells; hits give high values; LV-AA mutant CHT in HEK293 cells. B-score at 10 µM. 0.49% of 310,000 active. High affinity choline transporter 1 (Homo sapiens), Q9GZV3;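 active = initial fluorescence not abnormally high and integrated response B-score, plate-corrected, over 3 SD above library mean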
# ANO1 activ: TMEM16A chloride channel activators or potentiators, primary screen, cell-based, HTS; Anoctamin-1 (Mus musculus), Q8BHY3; HEK293 TMEM16A/YFP-H148Q/I152L, iodide quench fluorescence; hits give low values; B-score at 10 µM; 0.3% of 340,000 active; AID 623877, 2012;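 active = fluorescence-ratio B-score plate-corrected deviation score at least 3 library SD below zero, with starting fluorescence score within 5 deviations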;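 also: channel opened by trigger with iodide after compound preincubation; score built on the fluorescence ratio of max minus min over baseline; more negative score means more quench and so TMEM16A activation or potentiation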
# ANO1 block: TMEM16A chloride channel inhibitors, primary screen, cell-based, HTS; HEK293 TMEM16A/YFP iodide influx fluorescence, ionomycin; normalized B-score (activity score, 25-100; higher = stronger inhibition) at 10 µM; 1.2% of 310,000 active;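 active = ratio plate-corrected score three or more library SD toward inhibition, starting fluorescence score within five deviations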;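 also: score derived from kinetic fluorescence span divided by baseline fluorescence per well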
# PKA-R2B activ: activators of PKA-R2B holoenzyme, primary screen, biochemical, fluorescence polarization, Cy5-IP20, human. cAMP-dependent protein kinase catalytic subunit beta (Homo sapiens) + cAMP-dependent …. PKA-R2B holoenzyme dissociation; R2B truncated from residue 108, S112A mutant; 0% DMSO only, 100% 113 µM cGMP. activation, % at 11.4 µM. 0.079% of 340,000 active. AID 504700, 2011;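 active = activation above a cutoff set at the mean over all compounds plus 3 SD, cut at about 18% in these data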;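 also: higher means more holoenzyme dissociation and a rise in polarization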
# PKA-R1A act: activators of PKA-R1A holoenzyme, primary screen, biochemical, fluorescence polarization, Cy5-IP20, bovine R1A, mouse PKAc | cAMP-dependent protein kinase type I-alpha regulatory subunit (Bos taurus) + … | PKA-R1A dissociation; scaled: DMSO 0%, 113 µM cGMP 100% | activation, % at 11.4 µM | 0.083% of 340,000 active;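 active = percent activation above the mean of all tested compounds plus 3 SD, cut at about 19% in these data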;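 also: higher means more PKAc released from R1A so a rise in polarization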
# CHT block: inhibitors of human choline transporter CHT; High affinity choline transporter 1 (Homo sapiens), Q9GZV3; CHT-expressing cells, membrane potential dye, choline response; hits give low values; B-score at 10 µM; 0.86% of 310,000 active;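 active = B-score over 3 SD under the library average, and starting fluorescence ratio not unusually high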;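 also: choline stimulus applied at its EC90 after an EC20 pre-addition; B-score computed on integrated fluorescence ratio after choline addition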
# CHT block conf: CHT inhibitors, confirmation, cell-based, membrane potential dye, duplicate; 70% of 2,400 active; CHT activity remaining % of control (hits give low values), % at 10 µM; CHT-expressing cells, choline membrane potential dye; LV-to-AA substituted CHT, HEK293 cells; shares compounds with CHT block;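 active = choline transporter activity left, mean of duplicates at 10 µM, below buffer-only control mean minus 3 SD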;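 also: depolarization triggered by choline at its EC90 following an EC20 pre-addition; 0% = hemicholinium-3 full block and 100% = buffer-only control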
# HEK293 MPD ctr: membrane potential effects in parental HEK293, counter-screen for CHT inhibitor project, cell-based, membrane potential dye; shares compounds with CHT block; AID 493222, 2011; choline response; active = decrease or increase beyond buffer ±3SD; 4% of 2,400 active; membrane potential ratio readout (active if shifted either direction beyond buffer ±3SD; no single direction) at 10 µM;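 also: parental cells lack the transporter so any hit is non-specific; ratio is peak minus trough fluorescence over baseline after EC90 choline challenge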
# TMEM16A reconf: TMEM16A chloride channel inhibitors, confirmation, cell-based, re-confirmation. shares compounds with ANO1 block. HEK293 TMEM16A/YFP-H148Q, iodide quench fluorescence; ionomycin added to raise cell calcium. inhibition, % at 10 µM. 39% of 2,300 active;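 active = mean duplicate percent inhibition, scaled so buffer wells are 0 and the reference blocker 100, over three buffer SD above buffer mean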
# TMEM16A Ca cntr: calcium mobilization in TMEM16A/YFP HEK293 cells, confirmation, counter-screen for TMEM16A inhibitor project; shares compounds with ANO1 block; Fluo4 calcium mobilization; calcium response (% of ionomycin), % at 10 µM; 2% of 2,300 active; AID 652231, 2013;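 active = duplicate-averaged calcium signal over 20% of the ionomycin maximum, relative to buffer baseline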;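 also: each well's signal is peak minus trough fluorescence divided by its pre-addition baseline; 0% = buffer wells and 100% = ionomycin wells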
# YFP-HEK293 quench: iodide YFP quench changes in parental YFP-HEK293, counter-screen for TMEM16A inhibitor project, cell-based | YFP ratio F(max-min)/F0 at 10 µM | 2,300 tested, under 10 active | ionomycin | shares compounds with ANO1 block | AID 652233, 2013;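 active = yellow fluorescent protein signal ratio exceeding the buffer control mean by over 5 SD of those controls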;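 also: ratio is mean of duplicate wells from kinetic YFP trace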
# ClC-1 inh: ClC-1 chloride channel inhibition, selectivity assay for TMEM16A inhibitor project, cell-based, voltage-dependent ClC-1; CHO ClC-1-YFP, iodide influx fluorescence quench; iodide control reads 0, buffer control 100; shares compounds with ANO1 block; AID 652236, 2013; ratio percent, % at 10 µM; 2,300 tested, under 10 active;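 active = duplicate-mean ratio percent above the mean of iodide-only control wells, which defines zero, plus 5 of their SD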;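 also: higher percent means stronger block of ClC-1 iodide influx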
# Target sequence (P35524 whole entry, looked up): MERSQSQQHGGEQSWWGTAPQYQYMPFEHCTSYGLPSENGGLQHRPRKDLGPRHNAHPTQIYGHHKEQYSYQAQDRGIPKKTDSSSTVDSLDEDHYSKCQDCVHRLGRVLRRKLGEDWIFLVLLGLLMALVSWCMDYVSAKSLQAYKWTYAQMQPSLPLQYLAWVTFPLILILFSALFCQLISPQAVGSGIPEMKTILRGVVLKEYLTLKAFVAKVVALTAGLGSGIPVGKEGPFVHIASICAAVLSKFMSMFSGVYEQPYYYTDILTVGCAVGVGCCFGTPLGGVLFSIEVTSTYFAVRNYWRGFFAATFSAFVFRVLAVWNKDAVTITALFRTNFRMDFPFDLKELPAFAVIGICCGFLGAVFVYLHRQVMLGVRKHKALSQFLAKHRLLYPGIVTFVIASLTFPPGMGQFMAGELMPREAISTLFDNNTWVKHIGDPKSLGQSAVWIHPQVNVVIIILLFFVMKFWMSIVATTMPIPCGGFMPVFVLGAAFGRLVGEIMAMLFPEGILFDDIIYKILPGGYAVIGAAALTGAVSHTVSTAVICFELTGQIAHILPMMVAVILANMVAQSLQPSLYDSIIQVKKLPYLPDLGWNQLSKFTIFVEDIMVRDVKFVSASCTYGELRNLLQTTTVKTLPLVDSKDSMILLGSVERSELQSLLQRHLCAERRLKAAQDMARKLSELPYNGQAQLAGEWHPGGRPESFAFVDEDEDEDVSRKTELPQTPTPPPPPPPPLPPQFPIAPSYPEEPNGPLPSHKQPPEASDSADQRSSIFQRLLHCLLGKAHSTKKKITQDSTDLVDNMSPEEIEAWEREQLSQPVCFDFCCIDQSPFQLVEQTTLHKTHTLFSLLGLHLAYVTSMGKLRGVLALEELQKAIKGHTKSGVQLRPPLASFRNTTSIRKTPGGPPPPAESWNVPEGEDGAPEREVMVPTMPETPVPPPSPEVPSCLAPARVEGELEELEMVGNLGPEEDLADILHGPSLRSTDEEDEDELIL
# * marks the source's active call; other numbers are inactive results; i = inactive; · = no result given.
SMILES,CHT PAM,ANO1 activ,ANO1 block,PKA-R2B activ,PKA-R1A act,CHT block,CHT block conf,HEK293 MPD ctr,TMEM16A reconf,TMEM16A Ca cntr,YFP-HEK293 quench,ClC-1 inh
CC(C)(C)c1csc(NC(=O)c2ccccc2O)n1,i,i,25*,0,0,-6.8*,i,i,23%*,i,-0.95,-2
Cc1[nH]n(-c2ccccc2)c(=O)c1N=Nc1c(O)cc(S(=O)(=O)N(C)C)c2ccccc12,i,i,100*,-6,10,-8.5*,34%*,i,48%*,i,-0.95,-3
O=C(c1ccccc1Br)N1CCCC(c2nc(-c3cccs3)no2)C1 (configuration not stated),i,i,25*,-5,-3,-6.3*,i,i,19%*,i,-1,-15
Cc1nnc(SCc2cnc(-c3ccc(C(C)C)cc3)s2)n1C,i,i,100*,6,-1,-12*,49%*,i,24%*,i,-0.93,4
O=C(Nc1nc2ccccc2s1)C1CCN(S(=O)(=O)c2cc([N+](=O)[O-])ccc2Cl)CC1,i,i,i,3,2,i,·,·,·,·,·,·
N#C/C(=N\Nc1cccc(C(F)(F)F)c1)C(=O)c1ccsc1,i,i,25*,3,-9,-10*,35%*,i,38%*,i,-1.1,-19
CC1(C)COCN1S(=O)(=O)c1ccc(C(=O)Nc2nnc(-c3ccc(Cl)s3)o2)cc1,i,·,100*,·,·,-5.8*,50%*,i,i,i,-0.86,-18
CCc1cc(C(=O)COc2ccccc2F)c(O)cc1O,i,i,100*,-3,-9,-5.8*,i,i,47%*,i,-1.1,-12
COc1cc(C(=O)Nc2nc(-c3cccs3)cs2)cc(OC)c1OC,i,i,i,-1,-15,i,·,·,·,·,·,·
CCN1CCN(CCCNC(=O)c2ccc(CS(=O)c3ccc(Br)cc3)o2)CC1 (configuration not stated),i,i,i,-6,-7,i,·,·,·,·,·,·
COc1ccc(C2=CSC3=NCCN23)cc1Cl,i,i,i,-6,-6,i,·,·,·,·,·,·
CN1CCc2c(sc(N)c2C(=O)O)C1,i,i,i,2,3,i,·,·,·,·,·,·
O=C(COc1ccccc1)NC(=S)Nc1cccc2cc(O)ccc12,i,i,i,8,2,i,·,·,·,·,·,·
CCc1cc(C(=O)Cc2ccc(F)cc2)c(O)cc1O,i,i,100*,-9,3,-5.6*,43%*,i,68%*,i,-0.82,-10
Cc1ccc(C2=Nn3c(COc4ccc(Cl)cc4)nnc3SC2CC(=O)O)cc1 (configuration not stated),i,i,i,-8,1,i,·,·,·,·,·,·
COc1ccc(NC(=O)CC2Nc3cccc4cccc(c34)NC2=O)cc1 (configuration not stated),i,i,i,-1,-20,i,·,·,·,·,·,·
COc1ccccc1NC(=O)c1ccc(C(=O)c2ccccc2)o1,i,i,100*,-7,-7,-5*,i,i,19%*,i,-0.96,1
O=C(/C=C/c1cccs1)Nc1ccncc1,i,i,i,2,-1,i,·,·,·,·,·,·
O=C(Cc1cccc(NC(=O)C2CCCN(C(=O)C3CCCC3)C2)c1)Nc1cccc(C(=O)N2CCCCC2)c1 (configuration not stated),·,·,·,-4,-3,·,·,·,·,·,·,·
O=C(CCSc1ccccc1)NCC1CCCO1 (configuration not stated),i,i,i,5,-9,i,·,·,·,·,·,·
CC1CCN(C(=O)CCC(=O)N2CC(C)Oc3ccccc32)CC1 (configuration not stated),i,i,i,-7,-9,i,·,·,·,·,·,·
Cc1ccc(F)cc1NC(=O)c1ccc(NS(=O)(=O)c2ccc(Br)s2)cc1,i,i,25*,-8,7,-7.1*,50%*,i,i,i,-0.85,0
CCOc1ccc(C(=O)NNC(=O)CCNC(=O)c2ccc(Br)cc2)cc1OC,·,i,·,1,-8,·,·,·,·,·,·,·
O=C(NN=Cc1ccccc1C(=O)O)C(=O)NN=Cc1ccccc1C(=O)O,·,i,·,1,1,·,·,·,·,·,·,·
Cc1noc(C)c1C(=O)Nc1sc(C)c(-c2ccccc2)c1C#N,i,i,25*,-2,2,-5.2*,71%*,i,46%*,i,-1.2,-8
CCSC(=S)c1c(C)[nH]n(-c2ccccc2)c1=O,i,i,100*,-2,13,-8.8*,i,i,29%*,i,-0.75,-8
CC(C)(CNS(=O)(=O)c1cccs1)N1CCOCC1,·,i,·,-1,-3,·,·,·,·,·,·,·

# Bioassay records as filed in PubChem.
